# Measurements reported in PubChem BioAssay AID463165 (Johns Hopkins Ion Channel Center, 2010).
# About 1,400 (0.45%) of roughly 310,000 compounds were called active.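 How the source made its calls: active means B-score, a plate-corrected calcium signal, over three deviations above library mean, with baseline fluorescence within five deviations of library mean; inactive means the rest.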 For the sample, actives were picked, then their nearest neighbours and some compounds at random.
# Molecular target: Regulator of G-protein signaling 4 (Homo sapiens) (UniProt P49798)
# Sequence (P49798 whole entry, looked up): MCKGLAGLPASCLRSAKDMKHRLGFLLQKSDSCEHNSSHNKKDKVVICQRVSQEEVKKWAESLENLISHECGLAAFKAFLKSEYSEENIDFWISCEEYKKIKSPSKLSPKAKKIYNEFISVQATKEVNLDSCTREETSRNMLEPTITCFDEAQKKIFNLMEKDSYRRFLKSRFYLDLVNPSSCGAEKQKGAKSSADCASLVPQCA
# Assay: blockers of RGS4 function in M3R calcium signaling – cell-based, HEK293 M3R inducible RGS4, calcium flux, primary screen (AID 463165);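 further: RGS4 expression induced by doxycycline in cells with stable M3 receptor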;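 on B-score: B-score is computed from the integrated fluorescence ratio over baseline after carbachol; higher B-score means a larger calcium signal and so more RGS4 inhibition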
# Conditions: Fluo-4 calcium flux, at 10 µM, triggered by carbachol at its EC20; hits give high values
row,Structure (SMILES),B-score
1,CCOC(=O)c1ccc(NC(=O)c2cccnc2)cc1,inactive
2,COc1cc2c(cc1O)C(SC)=NC(C)(C)C2,15.1 (active)
3,COc1ccc(-c2csc(NC(=O)COC(=O)c3ccc(Br)o3)n2)cc1,inactive
4,O=C1NN(c2ccccc2)C(=O)/C1=C/c1ccc(-c2cccc(C(=O)O)c2)o1,inactive
5,CCOC(=O)c1ccc(NC(=O)Cc2cccs2)cc1,inactive
6,CN(CC1CCCN(CCc2cccc(C(F)(F)F)c2)C1)C(=O)c1ccc2nc[nH]c2c1 (centres undefined),inactive
7,CCc1ccc(N(C(=O)c2csnn2)C(C(=O)NC2CCCCC2)c2ccncc2)cc1 (centres undefined),inactive
8,O=C1NCC(=O)N(Cc2ccccc2)/C1=C/c1ccccc1,inactive
9,C=CCNC(=O)CCCC(=O)NCC=C,inactive
10,CCCCCCCNC(=O)C1(CC2CC(c3cccc(Br)c3)=NO2)CCN(C(=O)c2cc(OCC)c(OCC)c(OCC)c2)CC1 (centres undefined),inactive
11,O=C(C1CCC(=O)N(C2CC2)C1)N1CCN(c2ccc(Cl)cc2)CC1 (centres undefined),inactive
12,CCCCNC(=O)N(O)C1N(/N=C/c2ccc(N(C)C)cc2)C(=S)SC1(C)C (centres undefined),inactive
13,Cc1nn2c(=O)cc(COC(=O)c3ccc(NC(=O)C(C)(C)C)cc3)nc2s1,17.9 (active)
14,CCc1ccc2oc(-c3ccc(N)cc3)nc2c1,10.6 (active)
15,O=C(Nc1ccccc1Cl)c1ccccc1S(=O)(=O)c1ccccc1[N+](=O)[O-],inactive
16,Cc1ccc2c(c1)N(CC(=O)NCCc1ccc(Cl)cc1)C(=O)c1cccnc1O2,inactive
17,CC(=O)Nc1ccc(S(=O)(=O)Nc2cccc(NC(=O)C(C)(C)C)c2)cc1,inactive
18,Cc1ccc(C)c2c1cc(C)c1nnc(SCC(=O)Nc3cccc(C(=O)O)c3)n12,inactive
19,COCCNC(=O)C(OC(=O)c1cccs1)c1ccc(F)cc1 (centres undefined),inactive
20,CNc1nc(Nc2ccc(C)c(Cl)c2)nc(N)c1[N+](=O)[O-],12.7 (active)
21,CN(C)c1ccc(/C=C/C(=O)c2ccc(O)cc2)cc1[N+](=O)[O-],inactive
22,Cc1nnc(SCC(=O)N2CCOCC2)[nH]c1=O,inactive
23,CCCCN1C(=S)NC[C@@H]1C(C)CC (some centres undefined),inactive
24,CCOc1cc2[nH]c(=S)n(Cc3ccc(C(=O)N4CCN(C)CC4)cc3)c(=O)c2cc1OCC,inactive
25,CONc1nc2nonc2nc1NOC,inactive
26,CCC(c1nnnn1Cc1ccco1)N(CCc1ccccc1)Cc1cc2cccc(C)c2[nH]c1=O (centres undefined),inactive

row,Structure (SMILES),B-score
1,CCS(=O)(=O)c1cc([N+](=O)[O-])c(Sc2ccccc2N)s1,inactive
2,O=C(Oc1c(-c2ccco2)oc2ccccc2c1=O)c1cccnc1,inactive
3,Cc1nccn1CC(=O)N/N=C/c1ccc(O)c(O)c1,inactive
4,Brc1ccc(-c2csc(N/N=C/c3ccc4c(c3)OCO4)n2)cc1,inactive
5,COCCNC(=O)CSc1nc2c(n1-c1ccccc1)CCCC2,inactive
6,O=C(O)CCC(=O)N(Cc1ccccc1)Cc1ccccc1,inactive
7,CCC1(c2ccccc2)NC(=O)N(CC(=O)c2ccc3c(c2)OCO3)C1=O (centres undefined),inactive
8,O=C(O)C1C2C=CC(C2)C1C(=O)NCc1ccccc1 (centres undefined),inactive
9,Cc1ccc(-n2c(SCC(=O)N3CCC(C(=O)O)CC3)nc3ccccc3c2=O)cc1C,inactive
10,CCOc1ccc(CNC(=O)CCC(=O)N2CCSc3ccccc32)cc1,inactive
11,Cn1c(SCC(=O)N2CCCC2)nnc1-c1cccs1,inactive
12,O=C1NC(c2cccc(Cl)c2)Nc2ccccc21 (centres undefined),inactive
13,C=C(C)C(=O)O[C@H]1C/C(C)=C\C(=O)/C=C(\C)[C@H](O)[C@@H]2OC(=O)C(=C)[C@@H]21,5.6 (active)
14,CCOC(=O)c1ccccc1NC(=O)COC(=O)CCC(=O)N1CCOCC1,inactive
15,Cc1ccc(CN2CCN(Cc3cccc(C)n3)CC2CCO)cc1 (centres undefined),inactive
16,COC(=O)c1sccc1NN1C(=O)c2ccccc2C1=O,inactive
17,CCc1nn(CCCC(=O)NCc2ccc(C)cc2)c(=O)c2cc3occc3n12,inactive
18,COc1cc2c(cc1OC)C(/C=C/c1ccco1)=NCC2,inactive
19,Cc1cc2c(c(=O)n1C)C(C(C)C)C(C#N)=C(N)O2 (centres undefined),inactive
20,CN(C)c1ccc(/C=C/C(=O)c2ccc(C(C)(C)C)cc2)cc1[N+](=O)[O-],inactive
21,CCCCC1S/C(=N/N=C/c2cccs2)NC1=O (centres undefined),6.28 (active)
22,O=C(CN1C(=O)NC2(CCCCCC2)C1=O)NCc1cccs1,inactive
23,O=C(/C=C/Sc1ncn[nH]1)c1ccc(Cl)cc1,12 (active)
24,O=C(O)CCCCCCCCc1cn(CN2C(=O)c3ccccc3C2=O)nn1,inactive
25,COc1cc(/C=N/O)cc(Br)c1OCc1cccc(Cl)c1,inactive
26,COc1cc(Br)cc(/C=N/c2ncn[nH]2)c1O,5.03 (active)

row,Structure (SMILES),B-score
1,CCOc1ccc(NC(=S)NC(=O)/C=C/c2ccc(OC)cc2)c([N+](=O)[O-])c1,inactive
2,Cc1ccnc(NS(=O)(=O)c2ccc(NC(=O)c3oc4ccc(F)cc4c3C)cc2)n1,inactive
3,COc1ccc(OCc2cn3c(C)cc(C)nc3n2)cc1,inactive
4,O=C(CCN1CCc2ccccc2C(O)(c2ccccc2)C1)c1ccc2c(c1)OCCO2 (centres undefined),8.45 (active)
5,Cc1cc(NC(=O)CSc2nc(C(C)C)nc3sc4c(c23)CCC(C)C4)no1 (centres undefined),inactive
6,Cn1c(-c2ccco2)nc2cc3ccccc3cc21,8.29 (active)
7,COc1cccc(NC(C)=[N+](C)CCNS(=O)(=O)c2ccc(Cl)cc2)c1,inactive
8,Cc1ccccc1Nc1nc(-c2cccnc2)cs1,inactive
9,CS(=O)(=O)N(CC(O)Cn1c2ccccc2c2ccccc21)c1cccc2ccccc12 (centres undefined),7.61 (active)
10,COc1ccc(CC(=O)NC2CCSc3ccccc32)cc1OC (centres undefined),inactive
11,C/C(=N\NC(=O)CSc1nc2ccccc2c(=O)n1-c1ccccc1C)c1cccs1,inactive
12,O=C(NC(=S)Nc1ccc(S(=O)(=O)N2CCOCC2)cc1)c1ccccc1[N+](=O)[O-],inactive
13,Oc1ccc(-c2[nH]ncc2-c2nc3ccccc3s2)c(O)c1,5.08 (active)
14,CC(=O)Nc1ccc(-c2csc(NC=C3C(=O)OC(C)(C)OC3=O)n2)cc1,inactive
15,O=C(Nc1cccc(Cl)c1)OCc1ccccn1,inactive
16,CC(C)Cc1nc(Nc2ccc(S(=O)(=O)N3CCCC3)cc2)c2nnn(Cc3ccccc3)c2n1,4.81 (active)
17,O=C(c1cccnc1)N(c1cc2sc(=O)oc2c2ccccc12)S(=O)(=O)c1ccccc1,inactive
18,COc1ccc(-c2nc3c(s2)CCc2onc(-c4ccc(Br)cc4)c2-3)cc1,inactive
19,CCCN(CCC)S(=O)(=O)c1ccc(C(=O)N2CC3CCC(CC3)C2)cc1,inactive
20,COCCn1c(SCC(=O)c2[nH]c(C)c(C(C)=O)c2C)nc2ccccc2c1=O,inactive
21,O=C1C(=O)N(c2ccccc2)c2ccccc21,inactive
22,Cc1ccc(N(C(=O)c2ccc(CN3CCOCC3)o2)C(C(=O)NCCC(C)C)c2cccs2)c(C)c1 (centres undefined),inactive
23,CCCN(CCc1ccccc1)C1CCc2c(O)cccc2C1 (centres undefined),inactive
24,Cc1ccc(CSCC2Nc3ccc(C(=O)N4CCN(c5ccc(F)cc5)CC4)cc3NC2=O)cc1 (centres undefined),inactive
25,N#C/C(=C\C1=C(N2CCOCC2)C(=C\c2ccccc2)/CC1)C(=O)Nc1ccccc1F,inactive
26,COc1ccccc1-n1c(-c2cc(-c3ccco3)[nH]n2)n[nH]c1=S,inactive

row,Structure (SMILES),B-score
1,Nc1cccc(-c2cc(-c3ccccc3)nc(-c3cccc(N)c3)n2)c1,5.75 (active)
2,CC(=O)Nc1cccc(-c2nc3ccccc3s2)c1C,inactive
3,O=C1c2ccccc2NC(c2ccc(-c3cccc(Cl)c3)o2)N1O (centres undefined),8.05 (active)
4,CCCCN1C(=O)CC(N2CCOCC2)C1=O (centres undefined),inactive
5,O=C1NC(c2ccc(-c3ccccc3[N+](=O)[O-])o2)C(C(=O)c2ccc(Cl)cc2)C(O)(C(F)(F)F)N1 (centres undefined),8.35 (active)
6,CNc1nc(-c2ccccc2)cc(-c2ccccc2)n1,inactive
7,COc1ccc(/C=C/C(=O)c2ccc(OC)cc2O)cc1,6.02 (active)
8,COc1ccc(CNS(=O)(=O)c2ccc(-c3cnc(C4CC4)o3)cc2)cc1,inactive
9,CC(C)=N/N=C1/NC(=O)C(Cc2ccccc2)S1 (centres undefined),inactive
10,COc1cc(/C=C2/C(=O)NN(c3ccc(F)cc3)C2=O)cc([N+](=O)[O-])c1O,inactive
11,O=[N+]([O-])/C=C/c1ccc2c(ccn2Cc2ccccc2)c1,44.8 (active)
12,Cc1cccc(C(=O)NC(=S)N(C)C2CCCCC2)c1,inactive
13,CCCCOc1ccc(C(=O)N/C(=C/C=C/c2ccccc2)C(=O)N2CCOCC2)cc1,inactive
14,CC(C)c1ccc(/C=C2\NC(=O)NC2=O)cc1,inactive
15,COC(=O)NNC(=O)C1CCC(C)CC1 (centres undefined),inactive
16,CCOc1ccc(S(=O)(=O)Nc2nc3cc(OC)ccc3s2)cc1,inactive
17,CCCCN(CCCC)CC(O)Cn1c2ccccc2c(=O)c2ccccc21 (centres undefined),inactive
18,Cc1ccc(Nc2nc(N3CCOCC3)nc(N3CCOCC3)n2)cc1Cl,inactive
19,CCCCN(C(=O)/C=C/c1ccco1)c1c(N)n(CC(C)C)c(=O)[nH]c1=O,inactive
20,COc1ccc(Nc2ccc([N+](=O)[O-])cn2)cn1,inactive
21,c1ccc(CN=C2Nc3ccccc3CS2)nc1,inactive
22,CNc1nccc(-c2ccc(Cl)cc2)c1C#N,inactive
23,COc1cccc(Nc2nc(N)c([N+](=O)[O-])c(NCc3ccco3)n2)c1,inactive
24,NS(=O)(=O)c1ccc(CCNC(=O)c2ccc([N+](=O)[O-])cc2[N+](=O)[O-])cc1,inactive
25,CCOc1ccc(/C=N/NC(=O)CSc2ccccn2)cc1O,4.74 (active)
26,CN(C(=O)c1cccc([N+](=O)[O-])c1)c1ccccc1C(=O)NCc1ccccc1,inactive
